Only some compounds are listed: those with a hit (about 15% of all), similar ones and a draw of the others.
SARS PLP yeast: qHTS of Yeast-based Assay for SARS-CoV PLP. S. cerevisiae expressing SARS-CoV PLpro, growth rescue. Potency, µM (doses to about 32.9 µM), for the others: at the top dose activity, positive = growth rescue, usual class: activators. hit rate 0.19% among 330,000; calls by dose curve; also: potency is read from the fitted curve at half-maximal effect; 0% is about no effect; nearly all actives have a fitted effect of over 55% in size
HCV inh: qHTS Assay for Inhibitors of Hepatitis C Virus (HCV) | Huh7.5.1 HCVcc-Cre infection, luciferase reporter, 44 h | AID 651820, 2012 | hit rate 3.4% among 340,000 | Potency, µM (highest dose often 41.8 µM), without a hit: at the highest dose activity change, negative = inhibition, actives largely listed as inhibitors; also: potency is read from the fitted curve at half-maximal effect; % is scaled to controls: 0 for no effect and ±100 for the full control effect
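1,000 cells/well; 4 h culture; + compound; + HCVcc-Cre (~0.5 moi); 44 h; luciferase substrate, RT 15 min; read 15 sec.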
HCMV inh: qHTS Assay for inhibitors of the human cytomegalovirus (HCMV); AID 1259415, 2018; activity change, negative = inhibition, % at 57.5 µM; hit rate 4.5% among 410,000; HFF cells, HCMV-luciferase reporter, 72 h; stronger effect = lower value; in the data active = activity change below about -60%; inconclusive = no clear call, values can overlap the other calls; inactive = above about -39%; also: % is scaled to controls: 0 for no effect and ±100 for the full control effect
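Steps: HFFs plated, 16 h 37C; compounds added; HCMV-luciferase added to MOI 1 PFU/cell; 72 h 37C; OneGlo reagent, 5 min room temperature; luminescence read, normalized to controls.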
Sm TGR block: qHTS Assay for the Inhibitors of Schistosoma Mansoni Peroxiredoxins | purified TGR, DTNB reduction, TNB absorbance 405 nm | Potency, µM (doses to about 114 µM), inactives show top-dose activity change, negative = inhibition, usual class: inhibitors | hit rate 3% among 360,000; also: potency is read from the fitted curve at half-maximal effect; % is scaled to controls: 0 for no effect and ±100 for the full control effect; nearly all actives have a fitted effect of over 60% in size
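Kinetic colorimetric format: TGR-catalysed, NADPH-driven DTNB reduction monitored via TNB absorbance. Enzyme dispensed at 20 nM; compound exposure 15 min at room temperature before reaction start.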
Pf growth 96h: Primary qHTS for delayed death inhibitors of the malarial parasite plastid, 96 hour incubation | P. falciparum luciferase reporter growth, 96 h | Potency, µM (series often up to 28.7 µM), inactives show top-dose activity change, negative = inhibition, hits mostly inhibitors | hit rate 6.9% among 320,000 | AID 504834, 2011; also: potency is read from the fitted curve at half-maximal effect; % is scaled to controls: 0 for no effect and ±100 for the full control effect
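Luminescence readout: decreased luciferase signal marks inhibited growth of reporter-expressing P. falciparum in infected red cells (2% hematocrit, 0.05% parasitemia final), exposed to compound two generations (96 h, 37 C, 5% CO2).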
Pf growth 48h: Primary qHTS for delayed death inhibitors of the malarial parasite plastid, 48 hour incubation; P. falciparum luciferase growth in erythrocytes, 48 h; hit rate 5.9% among 310,000; Potency, µM (doses to about 28.7 µM), inactives show top-dose activity change, negative = inhibition, most hits filed as inhibitors; also: potency is read from the fitted curve at half-maximal effect; % is scaled to controls: 0 for no effect and ±100 for the full control effect
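Luciferase-expressing parasites in RBCs, 2% Hct / 0.1% parasitemia final; RPMI 1640 + 0.5% Albumax; 37 C, 5% CO2, one generation; luminescence read-out, lower signal = inhibition.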
* hit, by the source's call; ? = inconclusive; / = no result shown; [ ] = dose if it differs, or a comment. Unless noted, calls follow the shape of the dose curve; as a rule, active = well fitted curve in the direction sought with a large enough effect; inconclusive = small, poorly fitted or top-dose-only effect, or another doubt; inactive = no such curve, though single readings can be large; an effect the other way counts as inactive or inconclusive.

SMILES	SARS PLP yeast	HCV inh	HCMV inh	Sm TGR block	Pf growth 96h	Pf growth 48h
CCc1cccc(C)c1NC(=O)c1cc(C)nc2c1c(C)nn2-c1cccc(Cl)c1C	/	/	1	3%	/	/
CCCSc1ncc(Cl)c(C(=O)Nc2nc3ccc(C)cc3s2)n1	/	/	-6	-2%	/	/
CCN1C(=O)[C@H]2[C@@H](c3ccc(-c4cccc(Cl)c4)c(OC)c3)N[C@@](CC(C)C)(C(=O)OC)[C@H]2C1=O	0%	?	-4	-22%	0.23µM*	0.33µM*
COc1cc(OC)cc(C(=O)Nc2ccc(C(=O)Nc3ccccc3OC)cc2)c1	1%	11µM*	-5	/	/	/
CCOc1cc(/C=C2\C(=O)ON=C2c2ccccc2)cc(Br)c1O	-6%	-17%	-22	1.4µM*	15%	16%[0.00184 µM]
CN(C)c1ccc(C(=C2C=CC(=[N+](C)C)C=C2)c2ccccc2)cc1	/	/	/	/	3.8µM*	7.6µM*
CC(C)C[C@H](NC(=O)c1nc[nH]c1C(=O)N(C)Cc1ccccc1)C(=O)OC(C)(C)C	-3%	9%	0	17%	7.4µM*	?
CCCCCNC(=O)c1c[nH]c2ccc(S(=O)(=O)N3CCC4(CC3)OCCO4)cc2c1=O	-13%	3%	37	-2%	0%	13µM*
COc1cc2[nH]c(=S)nc(NCc3ccc(Cl)cc3)c2cc1OC	0%	?	?	-17%	?	12µM*
CCN1CC2=C(OC(N)=C(C#N)C2c2ccccc2)/C(=C\c2ccccc2)C1 (centres undefined)	-3%	?	-18	?	/	10µM*
COc1ccc(NC(=O)c2cccc(-n3c(C)ccc3C)c2)c(OC)c1	7%	?	?	-34%	?	?
CC(C)c1cnc2c(c1SCC(=O)c1ccccc1)c(=O)n(C)c(=O)n2C	/	/	39	-10%	/	/
O=C(/C=C/c1ccco1)Nc1cccc(S(=O)(=O)N2CCOCC2)c1	6%	-27%	?	-33%	?	15%
CCC1CO/C(=C(\C(Cl)=C(Cl)Cl)[N+](=O)[O-])N1 (centres undefined)	0%	-2%	-13	8.9µM*	-24%	3%
COc1cccc(OC)c1C(=O)Nc1cccc2c1CCCC2	-1%	2%	-3	-18%	-10%	-5%
CCCC[C@]12Cc3cc(C#N)ccc3C(O1)c1c(c3ccccc3oc1=O)O2	0%[6.58 µM]	/	/	?	?	-15%[5.75 µM]
O=C(Nc1ccc([N+](=O)[O-])cc1)Nc1ccc([N+](=O)[O-])cc1	/	/	/	/	2.4µM*	2.7µM*
Cn1nc(C(=O)OCC(=O)Nc2sccc2C(N)=O)c2ccccc2c1=O	0%	-20%	13	-8%	21%	27%
CCOC(=O)C1CCCN(Cc2nc(CC3CC3)no2)C1 (centres undefined)	1%	11%	-7	6%	3%	32%
CSc1cccc(NC(=S)N2CCCN(Cc3cccc(Cl)c3)C2)c1	0%	?	5	-9%	40%	10µM*
CCCCCC(=O)O[C@]1(C(C)=O)CC[C@H]2[C@@H]3CCC4=CC(=O)CC[C@]4(C)[C@H]3CC[C@@]21C	-11%	?	-68*	-16%	0.83µM*	1µM*
O=S(=O)(/N=C(/Nc1ccc(Cl)cc1Cl)c1ccccc1)c1cccs1	1%	-12%	-5	0%	?	47%
CCn1cc(C(=O)N[C@@H](CCSC)C(=O)NCCCOC)c(=O)c2cc3c(cc21)OCO3	3%	-11%	56	4%	8%	?
Cc1oc2c(c1C(=O)Nc1ccccc1Br)C1=NCCN1C=N2	/	/	13	1%	/	/
Nc1c(C(=O)NC2CCCC2)c2nc3ccccc3nc2n1N	-2%	-12%	-15	-16%	295%	-1%
NC(=O)c1ccc(/C=N/O)nc1	6%	6%	-10	13%	-25%	3%
COc1cccc(C(C)NC(=O)Nc2ccccc2Cl)c1 (centres undefined)	0%	-28%	-64*	/	4%	?
